According to PubChem BioAssay AID651710 (Broad Institute, 2012):
Where “and” joins values, the source holds several entries; their conditions need not be identical. Equal entries are not always repeated. The whole screen tested about 360,000 compounds, of which about 1,600 (0.44%) were called active.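 Rule for the calls: active = every replicate showing at least 50% inhibition; inconclusive = mean inhibition at least 50% but not in every replicate; inactive = the rest.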 This excerpt belongs to a sample that is enriched for actives. Where a structure was tested more than once in an assay, its records may differ in their call.

These compounds were tested against DNA repair protein RAD52 homolog (Homo sapiens) (UniProt P43351) (assay: blockers of RAD52 strand annealing activity – biochemical, FRET, single point, set 2, primary screen (AID 651710)). Details: recombinant RAD52 DNA annealing, FRET fluorescence; at 18.7 µM; stronger effect = higher value.
Sequence of DNA repair protein RAD52 homolog (Homo sapiens) (P43351 whole entry, looked up): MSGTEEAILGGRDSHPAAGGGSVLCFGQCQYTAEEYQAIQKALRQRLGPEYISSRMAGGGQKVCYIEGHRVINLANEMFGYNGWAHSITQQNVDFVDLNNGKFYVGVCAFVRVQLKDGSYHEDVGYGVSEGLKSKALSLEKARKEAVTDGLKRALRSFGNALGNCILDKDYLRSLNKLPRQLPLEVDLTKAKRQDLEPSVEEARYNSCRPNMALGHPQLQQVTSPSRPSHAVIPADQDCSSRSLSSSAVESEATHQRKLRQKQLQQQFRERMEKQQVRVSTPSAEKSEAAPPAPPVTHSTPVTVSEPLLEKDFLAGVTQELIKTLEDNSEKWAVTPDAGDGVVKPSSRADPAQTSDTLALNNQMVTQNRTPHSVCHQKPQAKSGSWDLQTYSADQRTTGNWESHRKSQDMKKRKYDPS

inhibition, 54.8% (active) and 0.102% (inactive):
Cc1ccccc1-c1ccc(C2[C@@H]3CN(C(=O)C4CCCCC4)C[C@H]2N3)cc1 (stereo partly drawn)

inhibition, inactive:
CCCn1c2ccccc2c2cnn(CC(=O)NCCCN3CCCCC3CC)c(=O)c21 (stereo not drawn) 6.95%
Cc1ccc(COc2ccc(C(=O)NN)cc2)cc1 -18.7%
CN(C)C(=O)c1cccc(-c2cnc3c(NC=O)cc(-c4ccc(F)cc4)cn23)c1 -55.7%
CCOC(=O)c1ccc(NC(=O)C2CC(=O)N(c3ccc4c(c3)OCCO4)C2)cc1 (stereo not drawn) -4.32%
CN(CC1CCCO1)S(=O)(=O)c1ccc(C(=O)Nc2ccc([N+](=O)[O-])cc2)cc1 (stereo not drawn) -8.13%
CCS(=O)(=O)N1CCC(N2CCN(c3ccccc3)CC2)CC1 -13%
Clc1ccc2nc(-c3ccccc3)nc(C(Cl)Cl)c2c1 -10.7%
CSc1ccccc1NC(=O)COC(=O)CCCOc1ccc(C)cc1 -13.4%
COCC#Cc1cnc2c(c1)C(=O)N([C@H](C)CO)C[C@H](C)[C@@H](CN(C)C(=O)Nc1cc(F)ccc1F)O2 -15.1%
C[C@@H]1CN([C@H](C)CO)C(=O)c2cccc(NC(=O)Nc3ccc4c(c3)OCO4)c2O[C@H]1CN(C)S(=O)(=O)c1ccc(Cl)cc1 -13.7%
C[C@@H]1CCCCO[C@@H](CN(C)C)[C@@H](C)CN([C@H](C)CO)C(=O)c2cc(NC(=O)c3ccncc3)ccc2O1 -19.4%
COCC(=O)Nc1ccc2c(c1)OC[C@H](C)N(Cc1ccccc1OC)C[C@@H](C)[C@@H](OC)CN(C)C2=O 5.08%
CCCc1cn(CC[C@H]2CC[C@@H](NC(=O)C3CCOCC3)[C@@H](CO)O2)nn1 -2.7%
Nc1c(C(=O)OCC(=O)Nc2ccc(OC(F)F)cc2)[nH]c(=O)[nH]c1=O -4.75%
COc1ccccc1C(=O)Nc1ccc2c(c1)C(=O)N(C)C[C@@H](OC)[C@@H](C)CN(CC1CC1)[C@@H](C)CO2 14.3%
C[C@H](CO)N1C[C@H](C)[C@H](CN(C)C(=O)Nc2ccc(C(F)(F)F)cc2)Oc2ccc(NS(C)(=O)=O)cc2CC1=O -1.01%
Cc1ccc(-c2ccc3c(c2)O[C@H](CN(C)C)[C@@H](C)CN([C@@H](C)CO)S3(=O)=O)cc1 19.5%
CC(C)CC#Cc1ccc2c(c1)O[C@H](CN(C)S(=O)(=O)c1cccc(F)c1)[C@@H](C)CN([C@@H](C)CO)S2(=O)=O 10.9%
CCCNC(=O)[C@@H]1[C@@H](CO)[C@@H]2Cn3c(cccc3=O)[C@H]1N2C(=O)C1CC1 -0.051%
N#Cc1cccc(-c2ccc(C3[C@@H]4CN(C(=O)C5CCC5)C[C@H]3N4)cc2)c1 (stereo partly drawn) -9.39% and 14.7%
COc1ccc(NC(=O)C2Cc3c(-c4cccc(NC(C)=O)c4)ccnc3O2)cc1OC (stereo not drawn) -0.756%
CCCNC(=O)N(C)C[C@@H]1Oc2ncc(C#CC(C)C)cc2C(=O)N([C@H](C)CO)C[C@H]1C -2.25%
CO[C@@H]1CN(C)C(=O)c2cc(NC(=O)Nc3cc(F)ccc3F)ccc2OC[C@H](C)N(C)C[C@@H]1C 22.6%
O=C(Nc1ccccc1)[C@@H]1[C@@H](CO)[C@@H]2Cn3c(cccc3=O)[C@@H]2N1C(=O)C1CC1 2.14%
O=C(CCC(=O)Nc1ccccc1)N/N=C/c1ccccc1F -7.35%
CCc1c(C)nc2c(-c3ccccc3)c(C)nn2c1Nc1ccc(NC(C)=O)cc1 -12.3%
CCC(=O)Nc1ccc2c(c1)C(=O)N(C)[C@@H]1CC[C@@H](CC(=O)NCCc3ccccc3)O[C@H]1CO2 -0.75%
COc1ccc(S(=O)(=O)N(C)CC(=O)N2CCCC2)cc1 -9.04%
CCCc1ccc(OCC(O)CN2CCN(C(=O)OCC)CC2)cc1 (stereo not drawn) -8.19%
C[C@H](CO)N1C[C@H](C)[C@@H](CN(C)S(C)(=O)=O)OCCCC[C@H](C)Oc2ccc(NC(=O)Nc3ccc(C(F)(F)F)cc3)cc2C1=O 9.95%
N#Cc1ccc(-c2ccc(C3[C@@H]4CN(S(=O)(=O)c5ccccc5F)C[C@H]3N4)cc2)cc1 (stereo partly drawn) -15.8% and -46.3%

inhibition, active:
NCCCCCC(=O)N/N=C/c1ccc2nccnc2c1 87.9%
CN1CCN(C2Cc3ccc(Cl)cc3Sc3ccc(F)cc32)CC1 (stereo not drawn) 54.5%
C=Cn1cc[n+](CC(=O)c2ccc(OC)c(OC)c2)c1 98%
O=C(C[C@@H]1CC[C@@H]2[C@H](COC[C@@H](O)CN2S(=O)(=O)c2ccccc2)O1)NCC1CCCCC1 91%
COc1ccc2sc(N(CCCN(C)C)C(=O)c3ccc(S(=O)(=O)N(C)C4CCCCC4)cc3)nc2c1 62.7%

inhibition, 61% (active) and 30.9% (inactive):
O=C(C1CCCCC1)N1C[C@@H]2N[C@H](C1)C2c1ccc(-c2cccc(F)c2)cc1 (stereo partly drawn)
